Laboratory results taken from PubChem BioAssay (NCATS).
Unmarked numbers belong to inactive results. Inconclusive results are not listed. Calls of active or inactive are those of the source. Unless noted, the call rests on the fitted dose curve; in most records, active means well fitted curve in either direction with a large enough effect (not every such curve was filed as active); inconclusive means small, poorly fitted or top-dose-only effect, or another doubt; inactive means flat fitted curve, though single readings scatter.

Tests used:
[1] = biological target: Lysosomal acid glucosylceramidase (Homo sapiens) (UniProt P04062); test: Glucocerebrosidase-p2 (AID 348; in the data active means potency below about 10 µM; further: potency means the concentration at half of the fitted maximal effect); conditions: purified GBA, blue fluorogenic substrate, 40 min
Method in brief: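 Compounds titrated from 0.6 nM upwards against 0.2 nM enzyme in pH 5.9 citric acid/KH2PO4, taurocholate, tween-20; blue fluorogenic substrate 80 uM, 40 min room temperature, stopped and read Ex 365/Em 440 for AC50.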

[2] = AP1 Signaling Pathway (AID 357); conditions: ME-180 AP-1-bla reporter, EGF-induced, beta-lactamase ratio, 5 h; at 7.69 µM (top of the series) unless noted;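 further: ME-180 reporter cells stimulated with EGF at its EC50 level; on the % scale 0 is the no-effect control and ±100 the full control effect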
Method in brief: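 Cells are seeded overnight, exposed to compound titrations and an EC50 level of EGF for 5 hours at 37 °C, then loaded with CCF4 dye for 2.5 hours. Beta-lactamase activity under the AP-1 element is read as a blue/green ratio.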

[3] = biological target: Cytochrome P450 1A2 (Homo sapiens) (UniProt P05177); test: p450-cyp1a2 (AID 410; calls by dose curve; further: potency means the concentration at half of the fitted maximal effect;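 on activity change, negative = inhibition: -100% = full effect of reference inhibitor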); conditions: recombinant CYP1A2, luciferin-ME demethylation, luminescence; series mostly up to 11.4 µM
Method in brief: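 Luminescent readout of luciferin formed from Luciferin-ME by human CYP1A2; data normalized against complete inhibition by 57 uM furafylline. Enzyme 20nM, substrate 100uM at Km, 100mM KPO4 buffer, 60 min reaction at room temperature.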

[4] = biological target: Glucocorticoid receptor (Homo sapiens) (UniProt P04150); test: GR-GFP Redistribution (AID 450;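 active means compounds whose dose series gives a full or clear partial fitted curve of increased nuclear translocation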; further: potency means the concentration at half of the fitted maximal effect); conditions: U2OS GR-GFP nuclear translocation, laser cytometry, 2 h
[5] = biological target: Glucocorticoid receptor (Homo sapiens) (UniProt P04150); test: GR-EFC Redistribution (AID 451; calls by dose curve; further: potency means the concentration at half of the fitted maximal effect); conditions: CHO-K1 GR-EFC translocation, beta-gal luminescence, 2 h
Method in brief: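 CHO-K1 cells expressing nuclear EA and GR-ED fragments of b-gal; compounds titrated up to 46 uM final, 2 h at 37 C. GR nuclear translocation read as complemented b-gal luminescence after 1 h RT detection.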

[6] = biological target: Mitogen-activated protein kinase 10 (Mus musculus) (UniProt Q61831); test: JNK3 AlphaScreen Assay (AID 530); conditions: JNK3 lysate, c-Jun phosphorylation; series mostly up to 57.1 µM;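 further: kinase came from lysate of stimulated human HepG2 cells; signal reports phosphorylation of biotinylated GST-cJun 1-79 at Ser73 with 10 µM ATP; on the % scale 0 is the no-effect control and ±100 the full control effect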
Method in brief: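 Pre-activated (IL-1β/TNFα) JNK3 in HepG2 lysates phosphorylates biotin-GST-cJun(1-79), 10 uM ATP; anti-phospho-cJun(Ser73) AlphaScreen read at room temperature, pH 7.6 Tris buffer. Compounds pre-incubated 15 min as titrations.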

[7] = biological target: 3',5'-cyclic-AMP phosphodiesterase 4B (Homo sapiens) (UniProt Q07343); test: qHTS Assay for Inhibitors of PDE-IV (AID 607; active means well fitted activation curve with a large enough effect in the main read-out, with a control signal flat, not every such curve was filed as active; further: % of control where 0% means no effect); conditions: HEK293 ACTOne CNG channel cells, membrane potential fluorescence; series mostly up to 22.9 µM
Method in brief: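 The readout is membrane depolarisation from a cAMP-sensing CNG channel, detected with a potential dye at ex 535/em 590. Cells were HEK293-derived (endogenous PDE-IV) at 1000 cells/well, titrated up to 22.9 uM final.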

[8] = biological target: Cytochrome P450 3A4 (Homo sapiens) (UniProt P08684); test: qHTS Assay for Activators of Cytochrome P450 3A4 (AID 885; active means well fitted curve in the direction sought with a large enough effect; an effect the other way counts as inactive or inconclusive; further: nearly all actives have a fitted effect of over 65% in size); conditions: recombinant CYP3A4, Luciferin-PPXE luminescence, 60 min; series mostly up to 57.1 µM
Method in brief: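 Steps: enzyme/substrate mix dispensed; compound added, 10 min RT; NADPH regeneration solution added, 60 min RT; luciferin detection buffer stops reaction; 20 min later luminescence measured.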

[9] = biological target: Cytochrome P450 2D6 (Homo sapiens) (UniProt P10635); test: qHTS Assay for Inhibitors and Substrates of Cytochrome P450 2D6 (AID 891; active means well fitted curve in the direction sought with a large enough effect; an effect the other way counts as inactive or inconclusive; further: potency means the concentration at half of the fitted maximal effect; nearly all actives have a fitted effect of over 60% in size); conditions: recombinant CYP2D6, luciferin-ME EGE luminescence; series mostly up to 11.4 µM
Method in brief: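 Human CYP2D6 (5 nM) with 30 uM Luciferin-ME EGE (at Km) in 100 mM KPO4, compound preincubated 10 min, then NADPH regeneration system for 60 min at room temperature. Luciferin read by luminescence; normalized to 1.43 uM quinidine.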

[10] = biological target: Cytochrome P450 2C19 (Homo sapiens) (UniProt P33261); test: qHTS Assay for Inhibitors and Substrates of Cytochrome P450 2C19 (AID 899; active means well fitted curve in the direction sought with a large enough effect; an effect the other way counts as inactive or inconclusive; further: potency means the concentration at half of the fitted maximal effect; nearly all actives have a fitted effect of over 60% in size); conditions: recombinant CYP2C19, luciferin-H EGE luminescence; series mostly up to 11.4 µM
Method in brief: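 Signal comes from luciferase acting on luciferin released by CYP2C19-mediated hydroxylation of Luciferin-H EGE, 10uM (KM). Assay mix: 5nM enzyme, 50mM KPO4; 60 min at 37C with NADPH regeneration. Data normalized against 57uM ketoconazole.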

[11] = Stat Signaling Pathway (AID 446); conditions: ME-180 SIE beta-lactamase reporter, IL-6 stimulated, 5 h; at 7.69 µM (top of the series) unless noted;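 further: ME-180 cervical cancer cells given 40 pM IL-6 alongside compound; SIE-controlled beta-lactamase reporter measured as 460/530 nm FRET emission ratio; on the % scale 0 is the no-effect control and ±100 the full control effect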
Method in brief: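 Screening format detects activators and inhibitors alike: ME-180 SIE-bla cells stimulated at 40 pM IL-6 for 5 hrs with compound, then dual-emission beta-lactamase read at 405 nm excitation.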

[12] = biological target: Cytochrome P450 2C9 (Homo sapiens) (UniProt P11712); test: qHTS Assay for Inhibitors and Substrates of Cytochrome P450 2C9 (AID 883; active means well fitted curve in the direction sought with a large enough effect; an effect the other way counts as inactive or inconclusive; further: potency means the concentration at half of the fitted maximal effect; nearly all actives have a fitted effect of over 60% in size); conditions: recombinant CYP2C9, luciferin-H luminescence, 60 min; series mostly up to 57.1 µM
Method in brief: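 Signal: luciferase luminescence reporting luciferin produced by CYP2C9. Conditions: 10nM enzyme, Luciferin-H 100uM at KM, 25mM KPO4, 37C, 60 min NADPH-driven reaction. Reference: 57uM sulphaphenazole as 100% inhibition.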

[13] = NFAT Signaling Pathway (AID 444); conditions: Jurkat NFAT-bla M1, carbachol, beta-lactamase ratio, 5 h; at 7.69 µM (top of the series) unless noted;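 further: carbachol stimulus at about its EC50 of 1 µM final; on the % scale 0 is the no-effect control and ±100 the full control effect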
Method in brief: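 Jurkat cells with NFAT-driven β-lactamase reporter and co-expressed M1 receptor, stimulated with carbachol (final 1 uM, ~EC50), compound titration, 5 h at 37 °C. CCF4 loaded 1 h at RT; 460/530 nm ratio gave %activity and AC50.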

[14] = qHTS Assay for Identification of Small Molecule Agonists for Hypoxia Response Element Signaling Pathway (AID 914; active means well fitted activation curve with a large enough effect in the signal ratio, with a control signal flat, not every such curve was filed as active; the % refers to the signal ratio; further: % of control where 0% means no effect); conditions: ME-180 (cervical carcinoma) HRE-bla reporter, beta-lactamase ratio, CoCl2, 17 h; hits give high values
Method in brief: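 Reporter activity (beta-lactamase, CCF4 460nm/530nm ratio) in HRE-bla ME-180 cells is recorded after 17 h compound exposure with EC50 CoCl2 at 37 degrees Celsius. AC50 values come from titration data.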

Lysosomal acid glucosylceramidase (Homo sapiens), sequence (P04062 whole entry, looked up): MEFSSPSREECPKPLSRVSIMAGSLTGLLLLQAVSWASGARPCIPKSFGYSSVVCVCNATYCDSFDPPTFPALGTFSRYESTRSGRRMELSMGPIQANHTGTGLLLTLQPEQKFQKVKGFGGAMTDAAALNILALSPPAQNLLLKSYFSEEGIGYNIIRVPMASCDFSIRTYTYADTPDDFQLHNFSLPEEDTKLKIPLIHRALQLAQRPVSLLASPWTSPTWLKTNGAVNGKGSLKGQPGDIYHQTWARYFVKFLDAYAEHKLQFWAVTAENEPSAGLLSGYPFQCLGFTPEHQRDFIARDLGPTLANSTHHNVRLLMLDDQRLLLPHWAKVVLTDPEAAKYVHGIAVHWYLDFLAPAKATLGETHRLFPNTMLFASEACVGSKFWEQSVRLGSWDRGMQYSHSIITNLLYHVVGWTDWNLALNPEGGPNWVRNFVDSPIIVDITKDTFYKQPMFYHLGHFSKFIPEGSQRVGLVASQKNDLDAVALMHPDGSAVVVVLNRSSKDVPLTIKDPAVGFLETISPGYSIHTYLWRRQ
Glucocorticoid receptor (Homo sapiens), sequence (P04150 whole entry, looked up, the tested form may be a part): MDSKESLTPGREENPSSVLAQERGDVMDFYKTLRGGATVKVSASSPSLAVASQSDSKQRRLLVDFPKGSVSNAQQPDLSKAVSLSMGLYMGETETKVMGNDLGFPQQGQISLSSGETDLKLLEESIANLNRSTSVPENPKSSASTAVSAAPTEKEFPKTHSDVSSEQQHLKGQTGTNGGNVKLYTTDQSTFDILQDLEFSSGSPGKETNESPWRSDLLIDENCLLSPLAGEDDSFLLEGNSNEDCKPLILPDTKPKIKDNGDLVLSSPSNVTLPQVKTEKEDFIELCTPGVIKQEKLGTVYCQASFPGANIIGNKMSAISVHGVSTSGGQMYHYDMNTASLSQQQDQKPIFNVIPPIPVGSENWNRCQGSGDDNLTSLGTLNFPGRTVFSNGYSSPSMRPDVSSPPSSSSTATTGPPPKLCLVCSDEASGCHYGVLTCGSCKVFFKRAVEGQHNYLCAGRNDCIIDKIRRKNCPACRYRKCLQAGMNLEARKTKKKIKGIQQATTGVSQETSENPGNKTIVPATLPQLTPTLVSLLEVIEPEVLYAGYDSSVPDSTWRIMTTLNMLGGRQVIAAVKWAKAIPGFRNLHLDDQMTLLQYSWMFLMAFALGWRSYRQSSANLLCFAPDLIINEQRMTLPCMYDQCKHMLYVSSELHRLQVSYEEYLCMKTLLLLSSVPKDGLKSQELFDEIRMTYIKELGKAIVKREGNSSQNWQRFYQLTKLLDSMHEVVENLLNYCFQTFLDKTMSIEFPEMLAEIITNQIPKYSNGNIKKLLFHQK
Cytochrome P450 1A2 (Homo sapiens), sequence (P05177 whole entry, looked up): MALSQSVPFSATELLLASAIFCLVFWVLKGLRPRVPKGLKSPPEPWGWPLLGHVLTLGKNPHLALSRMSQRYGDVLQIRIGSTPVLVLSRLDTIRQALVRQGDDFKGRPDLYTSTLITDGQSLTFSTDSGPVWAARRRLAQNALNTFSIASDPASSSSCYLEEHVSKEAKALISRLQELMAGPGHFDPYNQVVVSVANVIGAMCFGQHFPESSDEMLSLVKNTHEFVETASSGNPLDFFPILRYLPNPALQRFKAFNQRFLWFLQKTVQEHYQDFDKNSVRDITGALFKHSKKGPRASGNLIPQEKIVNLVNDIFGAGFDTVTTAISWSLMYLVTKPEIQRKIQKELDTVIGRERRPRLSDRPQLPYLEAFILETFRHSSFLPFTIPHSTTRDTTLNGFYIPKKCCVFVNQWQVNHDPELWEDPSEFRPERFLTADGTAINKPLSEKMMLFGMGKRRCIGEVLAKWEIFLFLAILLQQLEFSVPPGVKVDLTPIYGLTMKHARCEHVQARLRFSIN
3',5'-cyclic-AMP phosphodiesterase 4B (Homo sapiens), sequence (Q07343 whole entry, looked up): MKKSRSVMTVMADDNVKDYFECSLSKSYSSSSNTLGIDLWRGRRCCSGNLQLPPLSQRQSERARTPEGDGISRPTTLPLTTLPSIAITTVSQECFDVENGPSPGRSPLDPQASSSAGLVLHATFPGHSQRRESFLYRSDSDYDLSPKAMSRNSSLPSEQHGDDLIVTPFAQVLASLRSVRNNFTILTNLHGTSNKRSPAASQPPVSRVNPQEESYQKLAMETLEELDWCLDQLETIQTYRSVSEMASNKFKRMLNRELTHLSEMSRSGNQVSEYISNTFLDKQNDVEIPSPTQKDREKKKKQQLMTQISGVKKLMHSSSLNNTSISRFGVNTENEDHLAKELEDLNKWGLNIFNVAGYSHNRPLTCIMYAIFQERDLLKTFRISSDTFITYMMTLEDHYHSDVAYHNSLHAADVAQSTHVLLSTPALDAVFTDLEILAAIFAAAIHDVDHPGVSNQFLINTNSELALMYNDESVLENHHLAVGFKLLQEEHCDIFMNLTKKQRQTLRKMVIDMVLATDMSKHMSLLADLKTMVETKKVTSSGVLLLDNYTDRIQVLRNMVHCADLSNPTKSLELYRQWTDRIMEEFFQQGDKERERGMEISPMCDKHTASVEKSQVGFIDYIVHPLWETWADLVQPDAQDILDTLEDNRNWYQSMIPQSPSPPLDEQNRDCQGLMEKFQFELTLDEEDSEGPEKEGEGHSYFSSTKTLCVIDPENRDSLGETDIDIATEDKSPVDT
Cytochrome P450 2C19 (Homo sapiens), sequence (P33261 whole entry, looked up): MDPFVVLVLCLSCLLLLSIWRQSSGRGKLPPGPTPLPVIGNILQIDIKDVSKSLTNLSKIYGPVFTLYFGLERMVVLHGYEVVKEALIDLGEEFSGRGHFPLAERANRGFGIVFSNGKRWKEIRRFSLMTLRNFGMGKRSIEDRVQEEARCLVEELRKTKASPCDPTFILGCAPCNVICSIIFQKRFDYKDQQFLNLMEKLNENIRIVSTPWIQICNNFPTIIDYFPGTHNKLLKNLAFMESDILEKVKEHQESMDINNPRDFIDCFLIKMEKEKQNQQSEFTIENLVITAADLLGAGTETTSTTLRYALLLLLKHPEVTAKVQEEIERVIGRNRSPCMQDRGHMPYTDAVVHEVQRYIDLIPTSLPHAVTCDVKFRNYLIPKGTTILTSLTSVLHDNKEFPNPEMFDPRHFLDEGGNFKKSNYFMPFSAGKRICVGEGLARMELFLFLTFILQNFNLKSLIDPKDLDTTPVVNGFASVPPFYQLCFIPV
Cytochrome P450 3A4 (Homo sapiens), sequence (P08684 whole entry, looked up): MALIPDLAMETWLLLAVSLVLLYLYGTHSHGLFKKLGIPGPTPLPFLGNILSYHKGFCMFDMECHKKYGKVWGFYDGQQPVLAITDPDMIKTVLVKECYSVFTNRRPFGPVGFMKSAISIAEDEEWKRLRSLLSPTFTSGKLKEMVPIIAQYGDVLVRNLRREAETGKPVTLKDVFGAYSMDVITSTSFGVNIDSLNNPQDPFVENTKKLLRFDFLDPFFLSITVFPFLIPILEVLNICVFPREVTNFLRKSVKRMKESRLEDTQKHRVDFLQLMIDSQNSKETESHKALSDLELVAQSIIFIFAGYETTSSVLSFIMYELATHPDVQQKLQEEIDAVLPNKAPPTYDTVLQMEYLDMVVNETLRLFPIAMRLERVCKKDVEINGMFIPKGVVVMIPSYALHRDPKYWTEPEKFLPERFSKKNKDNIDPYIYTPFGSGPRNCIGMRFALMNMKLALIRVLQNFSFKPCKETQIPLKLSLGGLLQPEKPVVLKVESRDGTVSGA
Cytochrome P450 2C9 (Homo sapiens), sequence (P11712 whole entry, looked up): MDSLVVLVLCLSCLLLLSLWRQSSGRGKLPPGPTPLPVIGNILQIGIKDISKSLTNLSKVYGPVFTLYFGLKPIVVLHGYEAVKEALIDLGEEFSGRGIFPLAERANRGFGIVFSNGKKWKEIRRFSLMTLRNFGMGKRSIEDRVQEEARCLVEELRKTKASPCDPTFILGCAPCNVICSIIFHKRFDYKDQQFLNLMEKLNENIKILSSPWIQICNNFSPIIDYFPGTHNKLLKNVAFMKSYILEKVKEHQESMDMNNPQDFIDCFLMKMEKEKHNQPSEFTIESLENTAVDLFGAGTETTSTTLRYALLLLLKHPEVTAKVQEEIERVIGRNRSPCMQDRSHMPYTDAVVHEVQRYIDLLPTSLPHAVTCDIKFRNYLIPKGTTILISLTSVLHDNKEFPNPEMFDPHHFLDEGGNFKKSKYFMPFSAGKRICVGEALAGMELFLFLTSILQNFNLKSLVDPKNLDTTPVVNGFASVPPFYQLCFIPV
Cytochrome P450 2D6 (Homo sapiens), sequence (P10635 whole entry, looked up): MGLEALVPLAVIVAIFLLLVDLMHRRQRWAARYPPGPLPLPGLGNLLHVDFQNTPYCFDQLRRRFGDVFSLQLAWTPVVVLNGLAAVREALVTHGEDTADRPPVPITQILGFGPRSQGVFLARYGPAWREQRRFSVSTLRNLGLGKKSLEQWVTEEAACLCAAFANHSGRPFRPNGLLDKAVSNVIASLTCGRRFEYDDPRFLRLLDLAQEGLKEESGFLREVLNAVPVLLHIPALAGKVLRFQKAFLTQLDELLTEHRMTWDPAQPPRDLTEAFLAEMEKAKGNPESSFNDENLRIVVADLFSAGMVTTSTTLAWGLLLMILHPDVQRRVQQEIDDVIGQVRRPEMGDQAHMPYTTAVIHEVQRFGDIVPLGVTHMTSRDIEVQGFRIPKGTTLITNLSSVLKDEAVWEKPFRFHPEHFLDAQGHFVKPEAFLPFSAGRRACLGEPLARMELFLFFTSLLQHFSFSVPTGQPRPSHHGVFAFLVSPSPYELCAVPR

SMILES	Potency [1] [µM]	activity change, negative = inhibition [2] [%]	Potency [3]	Potency [4] [µM]	Potency [5] [µM]	activity change, negative = inhibition [6]	outcome [7]	activity change, positive = activation [8]	Potency [9]	Potency [10]	activity, negative = inhibition [11] [%]	Potency [12]	activity change, negative = inhibition [13] [%]	activation [14] [%]
NCCSC(c1ccccc1)c1ccccc1	> 11.4	6.46	1.58 µM (active)	> 46	> 9.22	1.83% [at 11.4 µM]	inactive	-39.5% [at 11.4 µM]	0.794 µM (active)	1.26 µM (active)	–	–	–	–
O=C(O)C(O)(c1ccc(-c2ccccc2)cc1)c1ccc(-c2ccccc2)cc1	> 11.4	-25.7	inactive	> 46	–	1.15% [at 11.4 µM]	inactive	–	–	–	-5.5	3.16 µM (active)	–	–
FC(F)(F)c1nc2ccc(SSc3ccc4nc(C(F)(F)F)[nH]c4c3)cc2[nH]1	> 11.4	-1.24	0.501 µM (active)	> 46	> 9.22	12.4% [at 11.4 µM]	–	–	–	5.01 µM (active)	-6.22	–	–	–
O=C(O)[C@H]1C2c3ccccc3C(c3ccccc32)[C@@H]1C(=O)NCC1CC1	> 11.4	1.37	–	> 46	> 9.22	2.32% [at 11.4 µM]	–	–	–	–	26.5	–	-3.96	-0.158
O=C(O)C[C@H]1OCC=C2CN3CC[C@]45c6ccccc6N[C@@H]4[C@H]1[C@H]2C[C@H]35	> 11.4	0.952	–	> 46	> 9.22	8.39% [at 11.4 µM]	inactive	–	–	–	-4.29	–	-1.05	–
